Experimental data published in PubChem BioAssay (Tox21).
Records with an inconclusive call do not appear. The source made the active and inactive calls. Unless noted, the call rests on the fitted dose curve; in most records, active means well fitted curve in the direction sought with a large enough effect in the repeat runs; inconclusive means weak or mixed curves; inactive means no such curve, though single readings can be large; an effect the other way counts as inactive or inconclusive.

Experiments:
[1] = qHTS assay to identify small molecule antagonists of the estrogen receptor alpha (ER-alpha) signaling pathway using the BG1 cell line in the presence of 0.1 nM 17-beta-estradiol - cell viability counter screen (AID 1259241); further: nearly all actives have a fitted effect of over 40% in size
Summary of the method: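 VM7Luc4E2 cells (endogenous ER-alpha, 4×ERE-luciferase), hormone-starved 5 days in charcoal-stripped FBS, were treated with compounds plus 0.1 nM 17beta-estradiol for 22 hr at 37C; viability read in same wells as CellTiter-Fluor live-cell protease fluorescence.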

[2] = qHTS assay to identify small molecule antagonists of the androgen receptor (AR) signaling pathway using the MDA cell line in the presence of 0.5 nM R1881 - cell viability counter screen (AID 1259242); further: nearly all actives have a fitted effect of over 45% in size
Summary of the method: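 MDA-kb2 cells (MMTV-luciferase, AR/GR responsive) were treated with compounds plus 0.5 nM R1881 (final) for 16 hr at 37C, 0% CO2. Viability was then read in the same wells as live-cell protease fluorescence (CellTiter-Fluor, 30 min).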

[3] = target: Estrogen receptor (Homo sapiens) (UniProt P03372); test: qHTS assay to identify small molecule antagonists of the estrogen receptor alpha (ER-alpha) signaling pathway using the BG1 cell line in the presence of 0.1 nM 17-beta-estradiol (AID 1259244); further: nearly all actives have a fitted effect of over 50% in size
Chain of Estrogen receptor (Homo sapiens) (P03372 whole entry, looked up): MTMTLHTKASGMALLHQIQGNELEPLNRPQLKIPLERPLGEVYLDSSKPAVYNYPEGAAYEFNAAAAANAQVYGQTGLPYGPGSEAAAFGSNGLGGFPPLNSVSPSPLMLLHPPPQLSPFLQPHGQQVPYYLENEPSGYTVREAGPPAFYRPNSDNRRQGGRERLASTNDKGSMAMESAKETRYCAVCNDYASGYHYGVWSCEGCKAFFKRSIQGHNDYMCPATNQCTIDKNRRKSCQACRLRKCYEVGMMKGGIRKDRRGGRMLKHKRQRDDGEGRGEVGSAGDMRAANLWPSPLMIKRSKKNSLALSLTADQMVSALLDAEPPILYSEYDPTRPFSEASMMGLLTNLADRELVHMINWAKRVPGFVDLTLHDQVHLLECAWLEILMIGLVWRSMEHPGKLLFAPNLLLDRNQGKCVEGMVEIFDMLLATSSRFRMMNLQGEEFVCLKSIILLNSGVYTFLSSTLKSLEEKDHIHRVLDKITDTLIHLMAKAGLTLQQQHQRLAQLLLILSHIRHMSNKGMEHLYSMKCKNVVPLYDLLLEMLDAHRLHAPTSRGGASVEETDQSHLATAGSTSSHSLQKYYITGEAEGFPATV
Summary of the method: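 VM7Luc4E2 cells (endogenous full-length ER-alpha, 4×ERE-luciferase), kept 5 days in phenol red-free, charcoal-stripped FBS medium; 4,000 cells/well. Compounds added with 0.1 nM (final) 17beta-estradiol, 22 hr at 37C; luminescence read with ONE-Glo after 30 min.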

[4] = qHTS assay to identify small molecule phospholipidosis (PLD) inducers (AID 1259344; active means well fitted curve in the direction sought with a large enough effect; an effect the other way counts as inactive or inconclusive)
Summary of the method: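 HepG2 cells grown on collagen I take up LipidTOX Red while exposed to compound for 24 h; after fixation they are imaged at 20x and pit metrics are extracted.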

[5] = qHTS assay to identify small molecule HDAC inhibitors (AID 1259364); further: nearly all actives have a fitted effect of over 45% in size; further: potency means the concentration at half of the fitted maximal effect; on activity change, negative = inhibition: top concentration of the series differs between compounds
Summary of the method: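 Wild-type HCT-116 cells, plated overnight at 37 C, exposed to compounds 2 hr at 37 C; luminogenic HDAC-Glo substrate then added 30 min at room temperature. Luminescence reports relative endogenous class I/II HDAC activity.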

[6] = qHTS assay to identify small molecule HDAC inhibitors - cell viability counter screen (AID 1259365); further: series mostly up to about 92 µM; nearly all actives have a fitted effect of over 50% in size
Summary of the method: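 Wild-type HCT-116 cells were seeded at 1,500 per well, incubated overnight at 37 C, then exposed to compounds in DMSO for 2hr. Viability was read by CellTiter-Glo luminescence after 30min at room temperature.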

[7] = qHTS assay to identify small molecule agonists of the sonic hedgehog signaling (Shh) pathway - cell viability counter screen (AID 1259366); further: nearly all actives have a fitted effect of over 50% in size
Summary of the method: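 NIH/3T3-derived 3T3 Gli1-Luc cells (stable Gli1-responsive firefly luciferase reporter) were seeded, rested 4 hr at 37 C/5% CO2, then exposed to compounds in DMSO for 24 hr; viability was read by CellTiter-Fluor fluorescence in the same wells.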

[8] = qHTS assay to identify small molecule antagonists of the sonic hedgehog signaling (Shh) pathway - cell viability counter screen (AID 1259367); further: nearly all actives have a fitted effect of over 55% in size
Summary of the method: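 After a 4 hr settling period, 3T3 Gli1-Luc cells were treated with DMSO-dissolved chemicals and conditioned medium, kept 24 hr at 37C in 5% CO2, and assayed for viability by CellTiter-Fluor fluorescence following 1 hr reagent incubation.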

[9] = qHTS assay to identify small molecule agonists of the sonic hedgehog signaling (Shh) pathway (AID 1259368; calls by dose curve; further: series mostly up to about 92 µM; nearly all actives have a fitted effect of over 15% in size)
Summary of the method: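 NIH/3T3-derived 3T3Gli1-Luc cells with stably integrated Gli1-driven firefly luciferase, 2,000 cells/well, compounds added after 4 hr. Incubated 24 hr at 37C, 5% CO2; luminescence read after 30 min with luciferase reagent at room temperature.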

[10] = qHTS assay to identify small molecule antagonists of the sonic hedgehog signaling (Shh) pathway (AID 1259369; calls by dose curve; further: nearly all actives have a fitted effect of over 45% in size)
Summary of the method: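 NIH/3T3-derived Gli1-Luc reporter cells plated 4 h, dosed with compound, then stimulated with conditioned medium for 24 h at 37 C. Firefly luciferase luminescence read after 30 min with detection reagent at room temperature.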

[11] = target: Estrogen receptor beta (Homo sapiens) (UniProt Q92731); test: qHTS assay to identify small molecule agonists of the estrogen receptor beta (ER-beta) signaling pathway (AID 1259377; active means well fitted activation curve with a large enough effect in the signal ratio in the repeat runs, not every such curve was filed as active; the % refers to the signal ratio)
Chain of Estrogen receptor beta (Homo sapiens) (Q92731 whole entry, looked up): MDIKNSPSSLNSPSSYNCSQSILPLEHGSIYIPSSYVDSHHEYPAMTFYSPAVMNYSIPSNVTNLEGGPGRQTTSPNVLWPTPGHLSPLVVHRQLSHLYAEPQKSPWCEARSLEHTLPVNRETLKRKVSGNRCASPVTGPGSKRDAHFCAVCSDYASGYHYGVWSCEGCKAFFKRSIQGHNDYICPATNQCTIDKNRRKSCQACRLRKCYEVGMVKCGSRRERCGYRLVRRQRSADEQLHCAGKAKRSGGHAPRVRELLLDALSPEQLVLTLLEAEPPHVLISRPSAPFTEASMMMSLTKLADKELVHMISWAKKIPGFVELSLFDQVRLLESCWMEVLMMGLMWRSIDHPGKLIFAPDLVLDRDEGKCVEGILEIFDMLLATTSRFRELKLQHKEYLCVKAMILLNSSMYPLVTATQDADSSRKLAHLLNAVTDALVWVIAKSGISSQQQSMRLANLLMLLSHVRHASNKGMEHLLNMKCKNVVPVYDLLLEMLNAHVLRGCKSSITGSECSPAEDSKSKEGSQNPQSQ
Summary of the method: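 ER-beta-UAS-bla HEK293T (GripTite) cells carrying a UAS-driven beta-lactamase reporter, in medium with 2% charcoal-stripped FBS, were exposed to compounds for 16 hr at 37C; LiveBLAzer B/G FRET substrate was then added and fluorescence read after 2 hours at room temperature.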

[12] = target: Estrogen receptor beta (Homo sapiens) (UniProt Q92731); test: qHTS assay to identify small molecule antagonists of the estrogen receptor beta (ER-beta) signaling pathway (AID 1259378; active means well fitted inhibition curve with a large enough effect in the signal ratio in the repeat runs, not every such curve was filed as active; the % refers to the signal ratio)
Summary of the method: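 ER-beta-UAS-bla HEK293T (GripTite) cells in 2% charcoal-stripped FBS medium were preincubated 6 hr at 37C, dosed with compound, then stimulated with 1 nM E2 (final) for 16 hr; beta-lactamase reporter read by B/G FRET fluorescence after 2 hr substrate loading.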

[13] = qHTS assay to identify small molecule agonists of the androgen receptor (AR) signaling pathway in the presence of an antagonist - cell viability counter screen (AID 1259379);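 further: MDA-kb2 human breast cancer cells carrying an MMTV luciferase reporter; series mostly up to about 92 µM; nearly all actives have a fitted effect of over 25% in size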
Summary of the method: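 MDA-kb2 cells (MMTV-luciferase, AR/GR), 3,000/well, 5 h attachment, then 3.0 µM nilutamide (final) and compounds at 15 concentrations. Viability by CellTiter-Fluor fluorescence after 16 h at 37 °C, 0% CO2, in the reporter wells.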

[14] = qHTS assay to identify small molecule agonists of the estrogen receptor beta (ER-beta) signaling pathway - cell viability counter screen (AID 1259380); further: nearly all actives have a fitted effect of over 30% in size
Summary of the method: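 ER-beta-UAS-bla HEK293T cells in medium with 2% charcoal-stripped FBS, pre-incubated 6 hr, then treated 16 hr at 37C. Cytotoxicity read in the same wells by CellTiter-Glo luminescence after 30 min at room temperature.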

[15] = qHTS assay to identify small molecule antagonists of the estrogen receptor beta (ER-beta) signaling pathway - cell viability counter screen (AID 1259382); further: series mostly up to about 92 µM; nearly all actives have a fitted effect of over 55% in size
Summary of the method: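 ER-beta-UAS-bla HEK293T cells in 2% charcoal-stripped FBS medium, treated with compound plus 1 nM 17-beta-estradiol for 16 h at 37C. Viability read by CellTiter-Glo luminescence after 30 min at room temperature in the same wells.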

[16] = target: Estrogen receptor (Homo sapiens) (UniProt P03372); test: qHTS assay to identify small molecule agonists of the estrogen receptor alpha (ER-alpha) signaling pathway in the presence of an antagonist (AID 1259383; calls by dose curve; further: top concentration of the series differs between compounds; nearly all actives have a fitted effect of over 15% in size)
Summary of the method: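 VM7Luc4E2 cells express endogenous full-length ER-alpha with an ERE-luciferase reporter and were hormone-deprived for 5 days. Compounds at 15 concentrations were added with 10.0nM ICI-182,780 for 22hr at 37C. Luminescence was read with ONE-Glo.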

[17] = qHTS assay to identify small molecule agonists or antagonists of the thyroid stimulating hormone receptor (TSHR) signaling pathway - wild type cell line counter screen (AID 1259384; calls by dose curve)
Summary of the method: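 Wild-type HEK293 cells were plated 18 h at 37 C/5% CO2, pin-dosed with compound plus Ro20-1724 medium, held 30 min at room temperature, then given cAMP-d2 and anti-cAMP-cryptate; fluorescence was read after 1 h. Fifteen concentrations, triplicate.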

[18] = target: Thyrotropin receptor (Homo sapiens) (UniProt P16473); test: qHTS assay to identify small molecule antagonists of the thyroid stimulating hormone receptor (TSHR) signaling pathway (AID 1259385; calls by dose curve; further: nearly all actives have a fitted effect of over 20% in size; further: potency means the concentration at half of the fitted maximal effect)
Chain of Thyrotropin receptor (Homo sapiens) (P16473 whole entry, looked up): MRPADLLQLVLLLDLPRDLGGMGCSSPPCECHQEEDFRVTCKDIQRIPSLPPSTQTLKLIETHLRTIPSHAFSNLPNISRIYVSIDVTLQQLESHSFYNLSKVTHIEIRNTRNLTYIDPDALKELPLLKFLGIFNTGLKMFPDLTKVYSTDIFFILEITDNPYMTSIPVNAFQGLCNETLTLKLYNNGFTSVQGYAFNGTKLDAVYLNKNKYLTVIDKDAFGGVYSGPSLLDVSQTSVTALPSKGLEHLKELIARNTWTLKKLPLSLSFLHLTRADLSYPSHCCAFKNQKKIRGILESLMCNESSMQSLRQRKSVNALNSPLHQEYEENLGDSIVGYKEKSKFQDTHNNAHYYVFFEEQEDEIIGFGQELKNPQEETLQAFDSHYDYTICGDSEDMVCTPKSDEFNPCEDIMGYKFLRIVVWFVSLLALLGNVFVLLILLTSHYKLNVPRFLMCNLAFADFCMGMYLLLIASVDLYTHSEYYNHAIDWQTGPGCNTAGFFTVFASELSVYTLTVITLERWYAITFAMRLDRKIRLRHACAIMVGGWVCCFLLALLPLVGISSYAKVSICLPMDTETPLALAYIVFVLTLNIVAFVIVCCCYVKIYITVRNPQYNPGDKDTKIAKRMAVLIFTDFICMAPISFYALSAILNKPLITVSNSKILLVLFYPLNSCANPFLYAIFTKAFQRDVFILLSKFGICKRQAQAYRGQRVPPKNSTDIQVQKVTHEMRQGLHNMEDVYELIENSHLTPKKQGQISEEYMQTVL
Summary of the method: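 TSHR-HEK293 cells were plated and held 18 h at 37C/5% CO2, then given compound plus Ro20-1724 and stimulated with TSH at 1.5 ng/mL final. After 30 min at room temperature, cAMP was detected with cAMP-d2/anti-cAMP-cryptate (1 h) by fluorescence.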
On the % scale 0 is the no-effect control and ±100 the full control effect.

O=C1OC(c2ccc(O)c(S(=O)(=O)O)c2)(c2ccc(O)c(S(=O)(=O)O)c2)c2c(Br)c(Br)c(Br)c(Br)c21
inactive: outcome [1] | outcome [2] | Potency [3] | outcome [4] | Potency [5] | outcome [6] | Potency [7] | Potency [8] | outcome [9] | Potency [10] | outcome [11] | Potency [12] | Potency [13] | Potency [14] | Potency [15] | Potency [16] | Potency [17] | Potency [18]

CCOP(=S)(OCC)SCSc1ccc(Cl)cc1
inactive: outcome [1] | outcome [2] | Potency [3] | PLD induction [4] -3.38% [at 7.66 µM] | Potency [5] | outcome [6] | Potency [7] | Potency [8] | Potency [10] | outcome [11] | Potency [12] | Potency [13] | Potency [14] | Potency [15] | Potency [16] | Potency [17]
active: Potency [18] 30.6 µM

CCCCc1c(C)nc(NCC)[nH]c1=O
inactive: outcome [1] | outcome [2] | Potency [3] | Potency [5] | outcome [6] | Potency [7] | Potency [8] | outcome [9] | Potency [10] | Potency [12] | Potency [13] | Potency [14] | Potency [15] | Potency [16] | Potency [17] | Potency [18]

NC(=O)c1cc([N+](=O)[O-])cc([N+](=O)[O-])c1
inactive: outcome [1] | outcome [2] | Potency [3] | outcome [4] | Potency [5] | outcome [6] | Potency [8] | outcome [9] | Potency [10] | Potency [12] | Potency [13] | Potency [14] | Potency [17] | Potency [18]

C[C@@H]1CN(C2CCC(C#N)(c3ccc(F)cc3)CC2)CC[C@]1(C(=O)O)c1ccccc1 (some centres not stated)
inactive: outcome [1] | outcome [2] | Potency [3] | outcome [4] | Potency [5] | outcome [6] | Potency [7] | Potency [8] | Potency [10] | outcome [11] | Potency [12] | Potency [13] | Potency [14] | Potency [15] | Potency [16] | Potency [17] | Potency [18]

O=C1c2ccccc2C(=O)c2ccccc21
active: Potency [5] 3.66 µM
inactive: activity change, negative = cytotoxicity [1] 0.424% [at 19 µM] | viability change, negative = cytotoxic [2] 3.34% [at 19 µM] | activity change, negative = inhibition [3] 34.1% [at 19 µM] | outcome [4] | activity change, negative = cytotoxicity [6] -0.295% [at 19 µM] | viability change, negative = cytotoxic [7] 1.77% [at 19 µM] | viability change, negative = cytotoxic [8] -0.095% [at 19 µM] | activity change [9] 1.5% [at 18.9 µM] | activation [11] 1.09% [at 19 µM] | activity, negative = inhibition [12] 0.94% [at 19 µM] | activity change, negative = cytotoxicity [13] -1.61% [at 19 µM] | activity change, negative = cytotoxicity [14] 3.21% [at 19 µM] | activity change, negative = cytotoxicity [15] -0.678% [at 19 µM] | cAMP activity change [17] -4.84% [at 18.9 µM, active compounds read high] | activity change, negative = inhibition [18] -0.629% [at 19 µM]

CNNC
inactive: outcome [1] | outcome [2] | Potency [3] | Potency [5] | outcome [6] | Potency [7] | Potency [8] | outcome [9] | Potency [10] | Potency [12] | Potency [13] | Potency [14] | Potency [15] | Potency [16]

[O]=[Cd]
inactive: outcome [1] | outcome [2] | Potency [3] | outcome [4] | Potency [5] | outcome [6] | Potency [7] | Potency [8] | outcome [9] | Potency [10] | Potency [13] | Potency [14] | Potency [15] | Potency [17] | Potency [18]
